# Measurements as given in PubChem BioAssay (EPA / NIEHS).
# Several values for one entry are separate records, joined by “and”; a condition that tells them apart may be missing. Identical values can stand only once. Inconclusive results are not listed. Activity calls are given as the source filed them. How the source made its calls: active means hit-call score of the fitted dose curve at least 0.9, where 1 is the maximum; inconclusive means response in the unintended direction; inactive means score below 0.9.
# Key:
# [1] = target: human Tropomyosin Receptor Kinase A (TRKA), NTRK1 (gene 4914) (UniProt P04629); assay: NVS_ENZ_hTrkA: NovaScreen (NVS) Enzymatic Assay for human Tropomyosin Receptor Kinase A (TRKA) (AID 2283224)
# Outline: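 Recombinant human TrkA activity read after 1 h by fluorescence with electrophoretic mobility shift separating substrate and product. Primary screen in duplicate at 25 uM; actives were rerun in concentration-response up to 50 uM. Loss of signal versus DMSO.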
# [2] = target: human Tyrosine Protein Kinase Receptor Tie-2 (Tie2), TEK (gene 7010) (UniProt Q02763); assay: NVS_ENZ_hTie2: NovaScreen (NVS) Enzymatic Assay for human Tyrosine Protein Kinase Receptor Tie-2 (Tie2) (AID 2283225)
# Outline: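 Recombinant human Tie2 kinase activity was read cell-free by fluorescence with electrophoretic mobility shift, 1 hour after dosing. The screen used 25 uM in duplicate, then concentration-response up to 50 uM. Signal loss was scored against DMSO.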
# [3] = target: human Vascular Endothelial Growth Factor Receptor 1 (VEGFR1), FLT1 (gene 2321) (UniProt P17948); assay: NVS_ENZ_hVEGFR1: NovaScreen (NVS) Enzymatic Assay for human Vascular Endothelial Growth Factor Receptor 1 (VEGFR1) (AID 2283226)
# Sequence of human Vascular Endothelial Growth Factor Receptor 1 (VEGFR1), FLT1 (gene 2321) (P17948 whole entry, looked up): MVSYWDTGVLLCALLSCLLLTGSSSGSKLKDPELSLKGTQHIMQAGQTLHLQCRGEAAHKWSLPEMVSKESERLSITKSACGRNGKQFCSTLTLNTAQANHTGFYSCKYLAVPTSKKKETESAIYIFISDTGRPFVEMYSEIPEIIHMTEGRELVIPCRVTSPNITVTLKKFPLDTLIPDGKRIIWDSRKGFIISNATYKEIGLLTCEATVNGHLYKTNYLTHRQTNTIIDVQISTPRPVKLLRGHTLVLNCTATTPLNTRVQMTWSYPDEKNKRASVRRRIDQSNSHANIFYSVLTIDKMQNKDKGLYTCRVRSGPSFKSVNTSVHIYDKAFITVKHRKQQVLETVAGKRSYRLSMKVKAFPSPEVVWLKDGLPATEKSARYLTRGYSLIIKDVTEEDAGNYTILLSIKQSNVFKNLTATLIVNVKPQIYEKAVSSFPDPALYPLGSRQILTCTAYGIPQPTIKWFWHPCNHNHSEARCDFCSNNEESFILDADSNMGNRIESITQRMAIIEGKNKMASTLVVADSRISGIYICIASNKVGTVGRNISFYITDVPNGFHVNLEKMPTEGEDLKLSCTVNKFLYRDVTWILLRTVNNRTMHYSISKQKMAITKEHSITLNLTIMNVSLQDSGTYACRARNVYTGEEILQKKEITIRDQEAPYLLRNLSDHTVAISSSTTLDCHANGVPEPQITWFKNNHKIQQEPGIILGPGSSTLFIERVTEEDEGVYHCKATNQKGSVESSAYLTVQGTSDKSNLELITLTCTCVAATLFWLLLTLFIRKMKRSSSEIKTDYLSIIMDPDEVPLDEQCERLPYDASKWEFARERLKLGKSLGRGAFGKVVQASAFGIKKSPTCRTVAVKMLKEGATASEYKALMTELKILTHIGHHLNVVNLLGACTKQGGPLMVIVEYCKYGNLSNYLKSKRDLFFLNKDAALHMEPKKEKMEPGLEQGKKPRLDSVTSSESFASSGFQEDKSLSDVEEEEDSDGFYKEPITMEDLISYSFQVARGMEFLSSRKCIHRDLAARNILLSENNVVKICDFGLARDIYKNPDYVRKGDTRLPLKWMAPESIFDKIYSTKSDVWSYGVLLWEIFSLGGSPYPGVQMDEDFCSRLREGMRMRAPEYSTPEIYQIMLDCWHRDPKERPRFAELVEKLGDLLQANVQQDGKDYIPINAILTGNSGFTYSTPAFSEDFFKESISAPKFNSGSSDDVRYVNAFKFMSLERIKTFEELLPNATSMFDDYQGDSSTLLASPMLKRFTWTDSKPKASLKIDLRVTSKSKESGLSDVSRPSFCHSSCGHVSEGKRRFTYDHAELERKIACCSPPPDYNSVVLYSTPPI
# Outline: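 Cell-free assay of recombinant human VEGFR1 kinase with substrate, measured 1 h after dosing; fluorescence with electrophoretic mobility-shift separation of substrate and product, referenced to DMSO; primary screen at 25 uM in duplicate, actives then run in concentration series.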
# [4] = target: human Vascular Endothelial Growth Factor Receptor 3 (VEGFR3), FLT4 (gene 2324) (UniProt P35916); assay: NVS_ENZ_hVEGFR3: NovaScreen (NVS) Enzymatic Assay for human Vascular Endothelial Growth Factor Receptor 3 (VEGFR3) (AID 2283229)
# Sequence of human Vascular Endothelial Growth Factor Receptor 3 (VEGFR3), FLT4 (gene 2324) (P35916 whole entry, looked up): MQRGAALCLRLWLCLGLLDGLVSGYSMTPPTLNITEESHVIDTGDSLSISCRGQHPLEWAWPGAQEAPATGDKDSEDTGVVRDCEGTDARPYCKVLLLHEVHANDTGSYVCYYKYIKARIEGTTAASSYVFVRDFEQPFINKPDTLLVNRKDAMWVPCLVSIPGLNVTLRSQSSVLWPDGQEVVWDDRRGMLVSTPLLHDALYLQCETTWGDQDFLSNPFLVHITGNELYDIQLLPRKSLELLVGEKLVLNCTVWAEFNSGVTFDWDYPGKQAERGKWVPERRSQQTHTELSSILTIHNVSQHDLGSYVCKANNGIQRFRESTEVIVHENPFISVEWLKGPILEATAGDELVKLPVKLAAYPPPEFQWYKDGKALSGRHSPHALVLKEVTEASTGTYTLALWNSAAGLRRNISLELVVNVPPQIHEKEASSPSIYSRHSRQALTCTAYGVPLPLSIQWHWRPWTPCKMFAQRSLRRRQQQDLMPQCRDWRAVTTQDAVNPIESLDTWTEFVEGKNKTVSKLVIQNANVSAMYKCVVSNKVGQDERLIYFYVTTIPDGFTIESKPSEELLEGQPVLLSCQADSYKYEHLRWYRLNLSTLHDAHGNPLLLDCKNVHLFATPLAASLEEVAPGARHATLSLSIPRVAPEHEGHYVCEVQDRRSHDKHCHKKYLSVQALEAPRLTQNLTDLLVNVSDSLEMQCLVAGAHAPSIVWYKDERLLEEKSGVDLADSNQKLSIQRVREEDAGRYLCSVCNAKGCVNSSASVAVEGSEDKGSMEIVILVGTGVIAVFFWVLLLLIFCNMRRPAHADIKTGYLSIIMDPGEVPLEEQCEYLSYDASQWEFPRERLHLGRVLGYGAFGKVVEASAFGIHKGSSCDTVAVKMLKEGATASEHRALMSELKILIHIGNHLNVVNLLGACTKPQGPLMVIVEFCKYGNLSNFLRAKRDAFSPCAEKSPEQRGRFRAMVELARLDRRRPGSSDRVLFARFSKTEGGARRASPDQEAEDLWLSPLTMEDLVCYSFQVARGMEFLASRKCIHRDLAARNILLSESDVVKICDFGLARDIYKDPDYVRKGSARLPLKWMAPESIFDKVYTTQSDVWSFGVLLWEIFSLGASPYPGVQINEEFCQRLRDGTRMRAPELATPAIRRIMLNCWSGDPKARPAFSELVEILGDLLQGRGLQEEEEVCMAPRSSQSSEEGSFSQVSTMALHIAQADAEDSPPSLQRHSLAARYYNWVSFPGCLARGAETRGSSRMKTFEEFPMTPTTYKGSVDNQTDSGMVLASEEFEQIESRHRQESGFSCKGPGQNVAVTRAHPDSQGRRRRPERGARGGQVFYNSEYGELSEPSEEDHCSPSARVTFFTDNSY
# Outline: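 Cell-free recombinant VEGFR3 kinase reaction with fluorescent substrate, read 1 h after dosing by electrophoretic mobility shift separation of substrate and product. Single-concentration duplicate screen at 25 uM, then concentration-response up to 50 uM; loss of activity versus DMSO.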
# [5] = target: human Vascular Endothelial Growth Factor Receptor 2 (VEGFR2), KDR (gene 3791) (UniProt P35968); assay: NVS_ENZ_hVEGFR2: NovaScreen (NVS) Enzymatic Assay for human Vascular Endothelial Growth Factor Receptor 2 (VEGFR2) (AID 2283230)
# Outline: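 Cell-free recombinant VEGFR2 kinase, fluorescent substrate with electrophoretic mobility-shift separation; read 1 h after dosing. Screened at 25 uM in duplicate, hits to concentration-response up to 50 uM; loss-of-signal versus DMSO.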
# [6] = target: sheep Cyclooxygenase-2 (Cox2), PTGS2 (gene 443460) (UniProt P79208); assay: NVS_ENZ_oCOX2: NovaScreen (NVS) Enzymatic Assay for sheep Cyclooxygenase-2 (Cox2) (AID 2283231)
# Outline: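 Colorimetric absorbance read-out of COX activity, taken 0.66 hour post-dosing, using native protein from sheep placenta. Single-concentration duplicate screen (25 uM), then singleton concentration-response up to 50 uM for actives.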
# [7] = target: sheep Cyclooxygenase-1 (Cox1), PTGS1 (gene 443551) (UniProt P05979); assay: NVS_ENZ_oCOX1: NovaScreen (NVS) Enzymatic Assay for sheep Cyclooxygenase-1 (Cox1) (AID 2283239);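 further: actives reduce cyclooxygenase activity so potencies are for inhibitors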
# Sequence of sheep Cyclooxygenase-1 (Cox1), PTGS1 (gene 443551) (P05979 whole entry, looked up): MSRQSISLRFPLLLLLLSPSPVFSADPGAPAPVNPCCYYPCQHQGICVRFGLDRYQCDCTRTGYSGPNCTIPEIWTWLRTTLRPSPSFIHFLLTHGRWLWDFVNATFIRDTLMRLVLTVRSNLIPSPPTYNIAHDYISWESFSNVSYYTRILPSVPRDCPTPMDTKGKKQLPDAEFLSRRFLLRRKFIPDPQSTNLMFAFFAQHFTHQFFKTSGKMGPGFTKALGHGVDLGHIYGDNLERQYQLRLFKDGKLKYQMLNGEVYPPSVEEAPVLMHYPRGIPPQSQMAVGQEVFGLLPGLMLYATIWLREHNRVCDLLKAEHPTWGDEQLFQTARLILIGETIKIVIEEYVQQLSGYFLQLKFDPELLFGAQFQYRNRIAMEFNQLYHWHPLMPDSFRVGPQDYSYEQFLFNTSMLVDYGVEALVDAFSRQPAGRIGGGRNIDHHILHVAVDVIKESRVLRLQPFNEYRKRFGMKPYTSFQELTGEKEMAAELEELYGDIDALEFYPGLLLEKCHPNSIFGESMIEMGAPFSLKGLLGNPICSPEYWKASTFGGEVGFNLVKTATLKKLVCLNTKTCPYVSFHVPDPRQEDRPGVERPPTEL
# Outline: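 Colorimetric enzyme readout using sheep seminal-vesicle cyclooxygenase-1, measured 0.66 h post-dosing. Single-concentration duplicates at 25 uM first, then concentration series for actives, with DMSO as baseline and plate controls.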
# [8] = target: human Sirtuin 3 (SIRT3), SIRT3 (gene 23410) (UniProt Q9NTG7); assay: NVS_ENZ_hSIRT3: NovaScreen (NVS) Enzymatic Assay for human Sirtuin 3 (SIRT3) (AID 2283222)
# Outline: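 Cell-free enzyme assay with recombinant protein and fluorescent substrate, product separated by electrophoretic mobility shift; read 1 hour after dosing. Screened in duplicate at 25 uM, then singleton concentration-response up to 50 uM; loss of signal versus DMSO.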
# [9] = target: rabbit Imidazoline 2 Central (I2C), CKB (gene 100009085) (UniProt P00567); assay: NVS_ENZ_rabI2C: NovaScreen (NVS) Enzymatic Assay for rabbit Imidazoline 2 Central (I2C) (AID 2283228)
# Sequence of rabbit Imidazoline 2 Central (I2C), CKB (gene 100009085) (P00567 whole entry, looked up): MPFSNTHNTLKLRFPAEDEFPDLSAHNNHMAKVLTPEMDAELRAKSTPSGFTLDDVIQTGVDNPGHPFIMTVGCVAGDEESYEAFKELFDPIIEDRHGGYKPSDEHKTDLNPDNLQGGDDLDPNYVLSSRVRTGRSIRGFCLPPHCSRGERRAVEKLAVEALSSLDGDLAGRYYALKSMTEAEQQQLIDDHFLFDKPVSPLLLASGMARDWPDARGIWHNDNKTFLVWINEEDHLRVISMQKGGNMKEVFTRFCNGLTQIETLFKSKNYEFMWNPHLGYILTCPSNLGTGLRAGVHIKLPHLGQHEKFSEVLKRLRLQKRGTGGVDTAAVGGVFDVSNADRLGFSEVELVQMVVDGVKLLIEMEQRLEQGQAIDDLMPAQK
# Outline: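 Rabbit brain membranes, cell-free; readout by filter-based scintillation counting 1.5 hours after dosing, loss of signal vs DMSO. Initial duplicate test at 25 uM, then concentration-response with 50 uM top concentration.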
# [10] = target: rat Constitutive Nitric Oxide Synthase (CNOS), Nos1 (gene 24598) (UniProt P29476); assay: NVS_ENZ_rCNOS: NovaScreen (NVS) Enzymatic Assay for rat Constitutive Nitric Oxide Synthase (CNOS) (AID 2283236)
# Sequence of rat Constitutive Nitric Oxide Synthase (CNOS), Nos1 (gene 24598) (P29476 whole entry, looked up): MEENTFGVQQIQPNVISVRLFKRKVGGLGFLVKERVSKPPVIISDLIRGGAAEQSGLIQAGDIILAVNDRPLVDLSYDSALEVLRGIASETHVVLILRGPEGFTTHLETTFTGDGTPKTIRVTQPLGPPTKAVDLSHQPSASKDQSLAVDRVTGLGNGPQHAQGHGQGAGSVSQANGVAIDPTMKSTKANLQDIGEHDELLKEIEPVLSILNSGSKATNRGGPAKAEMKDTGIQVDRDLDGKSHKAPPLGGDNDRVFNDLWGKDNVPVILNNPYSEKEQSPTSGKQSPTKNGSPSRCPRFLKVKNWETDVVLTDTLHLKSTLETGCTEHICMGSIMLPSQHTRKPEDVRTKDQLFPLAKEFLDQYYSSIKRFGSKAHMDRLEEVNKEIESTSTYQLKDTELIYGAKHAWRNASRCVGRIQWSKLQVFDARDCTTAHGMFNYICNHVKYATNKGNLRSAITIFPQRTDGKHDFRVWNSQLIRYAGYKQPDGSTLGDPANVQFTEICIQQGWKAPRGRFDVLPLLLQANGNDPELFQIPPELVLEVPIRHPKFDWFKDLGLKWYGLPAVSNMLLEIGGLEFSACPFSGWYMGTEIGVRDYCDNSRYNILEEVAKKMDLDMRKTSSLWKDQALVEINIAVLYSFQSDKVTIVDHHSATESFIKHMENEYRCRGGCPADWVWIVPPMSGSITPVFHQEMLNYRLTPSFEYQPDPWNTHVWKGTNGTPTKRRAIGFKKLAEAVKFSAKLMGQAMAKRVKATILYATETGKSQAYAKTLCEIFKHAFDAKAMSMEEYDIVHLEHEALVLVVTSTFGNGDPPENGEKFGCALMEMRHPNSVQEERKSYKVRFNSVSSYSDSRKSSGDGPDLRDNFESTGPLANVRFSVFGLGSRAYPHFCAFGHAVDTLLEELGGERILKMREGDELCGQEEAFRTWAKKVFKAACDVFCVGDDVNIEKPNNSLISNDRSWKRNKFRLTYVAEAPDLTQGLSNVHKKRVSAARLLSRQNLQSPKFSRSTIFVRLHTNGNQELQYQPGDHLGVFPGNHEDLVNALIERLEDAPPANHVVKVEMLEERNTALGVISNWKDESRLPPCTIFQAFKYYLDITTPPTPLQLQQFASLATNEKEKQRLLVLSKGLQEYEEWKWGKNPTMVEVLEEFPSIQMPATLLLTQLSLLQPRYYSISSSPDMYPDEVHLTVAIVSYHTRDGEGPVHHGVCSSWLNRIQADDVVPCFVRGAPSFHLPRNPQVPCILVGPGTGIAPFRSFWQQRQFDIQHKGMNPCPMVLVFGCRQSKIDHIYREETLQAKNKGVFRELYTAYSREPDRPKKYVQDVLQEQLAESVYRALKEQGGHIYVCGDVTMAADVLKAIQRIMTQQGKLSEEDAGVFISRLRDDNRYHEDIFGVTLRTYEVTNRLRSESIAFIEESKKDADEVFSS
# Outline: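 Enzyme activity in rat brain membrane preparation, read 1 h after dosing by filter-based radiometric scintillation counting. Primary screen in duplicate at 25 uM; actives (e.g., ≥30% inhibition) then run in concentration-response up to 50 uM.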
# [11] = target: rat Catechol-O-Methyl Transferase (COMT), Comt (gene 24267) (UniProt P22734); assay: NVS_ENZ_rCOMT: NovaScreen (NVS) Enzymatic Assay for rat Catechol-O-Methyl Transferase (COMT) (AID 2283235)
# Outline: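 Cell-free enzyme activity with protein extracted from rat dorsal striatum, measured by HPLC with absorbance detection. Compounds screened at 25 uM in duplicate; actives then run in concentration-response up to 50 uM, loss of signal versus DMSO.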
# [12] = target: rat Monoamine Oxidase, MAO-B, Central (MAOBC), Maob (gene 25750) (UniProt P19643); assay: NVS_ENZ_rMAOBC: NovaScreen (NVS) Enzymatic Assay for rat Monoamine Oxidase, MAO-B, Central (MAOBC) (AID 2283238)
# Outline: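 MAO-B activity in rat brain tissue preparation, cell-free, measured radiometrically by scintillation counting 1.17 h after dosing. Screened in duplicate at 25 uM; actives then in concentration-response up to 50 uM. Loss of signal versus DMSO scored.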
# [13] = target: rat Acetylcholinesterase (AChE), Ache (gene 83817) (UniProt P37136); assay: NVS_ENZ_rAChE: NovaScreen (NVS) Enzymatic Assay for rat Acetylcholinesterase (AChE) (AID 2283233)
# Outline: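 Rat brain membrane acetylcholinesterase activity measured colorimetrically 0.33 h after compound addition, loss of signal relative to DMSO. Primary screen in duplicate at 25 uM; actives re-run as concentration-response with 50 uM top concentration.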
# [14] = target: bovine Dopamine Receptor (DR), Non-selective Binding, DRD1 (gene 281125) (UniProt Q95136); assay: NVS_GPCR_bDR_NonSelective: NovaScreen (NVS) G Protein-Coupled Receptor Assay for bovine Dopamine Receptor (DR), Non-selective Binding (AID 2283241)
# Outline: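 Bovine striatal membranes; radioligand displacement read by filtration and scintillation counting 1 h after dosing, loss of signal vs DMSO. Screened in duplicate at 25 uM, then concentration-response for hits.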
smiles,measurement,setting,value
O=S(=O)(O)C(F)(F)C(F)(F)C(F)(F)C(F)(F)C(F)(F)C(F)(F)C(F)(F)C(F)(F)F,AC50,[1],36.5 µM (active) and 28.4 µM (active)
same,AC50,[2],8.09 µM (active) and 6.38 µM (active) and 5.3 µM (active)
same,AC50,[3],11.9 µM (active) and 11.4 µM (active) and 8.57 µM (active)
same,AC50,[4],7.45 µM (active) and 9.17 µM (active)
same,AC50,[5],27.2 µM (active) and 43.1 µM (active)
same,AC50,[6],9.06 µM (active)
same,outcome,[7],inactive
CCCN(CCOc1c(Cl)cc(Cl)cc1Cl)C(=O)n1ccnc1,outcome,[8],inactive
same,outcome,[9],inactive
same,outcome,[10],inactive
CC(C)OC(=O)Nc1cccc(Cl)c1,outcome,[2],inactive
same,outcome,[11],inactive
same,outcome,[12],inactive
Cc1cc(C)nc(NC(=O)NS(=O)(=O)c2ccccc2C(=O)OC2COC2)n1,outcome,[2],inactive
same,AC50,[10],2.58 µM (active)
O=C(Nc1ccccc1)Nc1cnns1,outcome,[9],inactive
same,outcome,[13],inactive
same,outcome,[14],inactive
O=[N+]([O-])c1c(Cl)c(Cl)c(Cl)c(Cl)c1Cl,outcome,[9],inactive
CC1(c2ccc(Oc3ccccc3)cc2)OC(=O)N(Nc2ccccc2)C1=O (configuration not stated),outcome,[7],inactive
CNC(=O)Oc1ccccc1OC(C)C,AC50,[13],5.05 µM (active)
same,outcome,[10],inactive
O=C(O)C(F)(F)C(F)(F)C(F)(F)C(F)(F)C(F)(F)C(F)(F)C(F)(F)F,AC50,[2],13.7 µM (active)
same,outcome,[7],inactive
COP(=S)(OC)Oc1ccc(SC)c(C)c1,outcome,[4],inactive
CC(C)N(C(=O)COc1nnc(C(F)(F)F)s1)c1ccc(F)cc1,AC50,[13],14.2 µM (active)
OCCOc1ccccc1,outcome,[2],inactive
